Results on 9 molecules are retold here after PubChem BioAssay (NCI).

This is part of a sample that, as a whole, favours compounds with a hit. Of some 83,000 tested, about 20% had one in any assay.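 A percent growth of 40 corresponds to 60% growth inhibition; 0 means no net growth; -100 means all cells died. Active threshold: below 10.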 Values without a mark were called inactive. Calls of active or inactive are those of the source.

Holding throughout (test): NCI-60 one-dose screen, 48 h (100 = growth as untreated, 0 = no growth, -100 = all killed)
In one assay the test system is NCI-H23 lung. Particulars: 10 µM unless noted.
In another assay the test system is NCI-H226 lung. The settings on record: 10 µM unless noted.
Another assay has as its system NCI-H322M lung. Particulars: 10 µM unless noted.
A further assay deals with HOP-62 NSCLC. Particulars: 10 µM unless noted.
The test system of the next assay is HOP-92 NSCLC. Particulars: 10 µM.
For a further assay, the system named is NCI-H522 lung. The settings on record: 10 µM.
The next assay relates to A549/ATCC NSCLC. Particulars: 10 µM unless noted.
The next assay relates to 786-0 renal. The settings on record: 10 µM unless noted.
The subject of a further assay is DU-145 prostate. The settings on record: 10 µM unless noted.
The test system of the next assay is K-562 leukemia. The settings on record: 10 µM unless noted.
The test system of the next assay is MALME-3M melanoma. The settings on record: 10 µM unless noted.
A further assay deals with MDA-MB-231 breast. Particulars: 10 µM unless noted.
A further assay relates to RXF 393 renal. Particulars: 10 µM unless noted.
In the next assay the test system is SF-268 CNS. The settings on record: 10 µM unless noted.
Another assay relates to SF-295 CNS. Particulars: 10 µM unless noted.
The subject of a further assay is SF-539 CNS. The settings on record: 10 µM unless noted.
The subject of the next assay is UACC-257 melanoma. Particulars: 10 µM unless noted.
In the next assay the test system is M14 melanoma. The settings on record: 10 µM unless noted.
For another assay, the system named is COLO 205 colon. Particulars: 10 µM unless noted.

On to `O=C(Nc1cccc(Cn2c(=O)[nH]c3ccc(Oc4ncccn4)cc3c2=O)c1)c1cccc(F)c1`, for which the growth in the assay with NCI-H23 lung is 82.2%; with NCI-H226 lung, 74.1%; with NCI-H322M lung it was 86.4%; in the assay on HOP-62 NSCLC, 79%; in the assay on HOP-92 NSCLC it was 60.9%; with NCI-H522 lung, 60.9%. Besides, the growth was 70.2% with A549/ATCC NSCLC; 65.6% in the assay with 786-0 renal; 80.1% in the assay on DU-145 prostate; 45.1% in the assay on K-562 leukemia; 97.2% with MALME-3M melanoma; 74.7% in the assay with MDA-MB-231 breast. Further, the growth with RXF 393 renal was 87.1%; in the assay with SF-268 CNS it was 74.1%; with SF-295 CNS, 81.8%; in the assay with SF-539 CNS it was 80.1%; in the assay with UACC-257 melanoma, 67.3%; in the assay on M14 melanoma, 78.6%.
As to `CCCCCCNC(=O)Oc1ccc(/C(=C(/C)Cc2ccc(OC)cc2)c2ccc(OCCN(C)C)cc2)cc1`, the growth in the assay with NCI-H23 lung was 82.5%; in the assay on NCI-H226 lung, 85.7%; in the assay with NCI-H322M lung it was 86.5%; in the assay on HOP-62 NSCLC, 74.6%; with HOP-92 NSCLC, 46%; in the assay with A549/ATCC NSCLC, 54%. Moreover, the growth with 786-0 renal is 59.4%; in the assay on COLO 205 colon it was -60.4% (active); in the assay on DU-145 prostate it was 78.7%; in the assay with K-562 leukemia, -38.8% (active); with MALME-3M melanoma, -34.7% (active); with MDA-MB-231 breast it was 43%. Also, the growth is 51.4% with RXF 393 renal; 72.3% with SF-268 CNS; 65.8% in the assay with SF-295 CNS; 73.2% with SF-539 CNS; 5.2% (active) in the assay on UACC-257 melanoma; -53.9% (active) in the assay on M14 melanoma.
For the molecule `Cc1ncc(C(=O)Nc2ccc(CN3CCN(C)CC3)c(C(F)(F)F)c2)cc1C#Cc1c(N)ncc2ccccc12`, the growth with NCI-H23 lung was -73.1% (active); in the assay with NCI-H226 lung, -79.1% (active); in the assay on NCI-H322M lung, -99% (active); in the assay on HOP-62 NSCLC, -97.2% (active); in the assay on HOP-92 NSCLC it was -37.9% (active); in the assay on NCI-H522 lung, -85.7% (active). In addition, the growth with A549/ATCC NSCLC is -96.6% (active); with 786-0 renal, -91.8% (active); in the assay with DU-145 prostate, -87.8% (active); in the assay with K-562 leukemia, -73.2% (active); in the assay with MALME-3M melanoma, -84.9% (active); in the assay on MDA-MB-231 breast it was -96.6% (active). The growth is -93.9% (active) in the assay on RXF 393 renal; -54.4% (active) in the assay with SF-268 CNS; -90.5% (active) in the assay with SF-295 CNS; -98.5% (active) with SF-539 CNS; -86% (active) with UACC-257 melanoma; -86.1% (active) in the assay on M14 melanoma.
Take `Ic1ccc(SSc2ccc(I)cc2)cc1`: the growth in the assay on NCI-H23 lung was 98%; with NCI-H226 lung, 90.6%; in the assay on NCI-H322M lung, 100%; in the assay on HOP-62 NSCLC it was 108%; in the assay on HOP-92 NSCLC, 90.7%; in the assay on NCI-H522 lung, 86.7%. The growth is 74.1% in the assay on A549/ATCC NSCLC; 92.6% in the assay with 786-0 renal; 103% in the assay with DU-145 prostate; 95.5% with K-562 leukemia; 114% in the assay on MALME-3M melanoma; 87.8% in the assay with MDA-MB-231 breast. Also, the growth in the assay with RXF 393 renal was 99.7%; in the assay with SF-268 CNS it was 59.2%; in the assay on SF-295 CNS it was 77.5%; in the assay on SF-539 CNS, 86.1%; in the assay on UACC-257 melanoma it was 88.1%; with M14 melanoma, 104%.
Turning to `COc1ccccc1CNCCCN1C(=O)c2ccc3c4c(ccc(c24)C1=O)C(=O)N(CCCNCc1ccccc1OC)C3=O`, the growth in the assay with NCI-H23 lung was -72.8% (active); in the assay on NCI-H226 lung, -64.7% (active); in the assay with NCI-H322M lung, -46.6% (active); in the assay on HOP-62 NSCLC it was -35.9% (active); in the assay on HOP-92 NSCLC it was -19.5% (active); with A549/ATCC NSCLC, -86.5% (active). Also, the growth with 786-0 renal is -50% (active); in the assay with COLO 205 colon, -6.12% (active); in the assay with DU-145 prostate it was -81.4% (active); in the assay on K-562 leukemia, -44.2% (active); in the assay with MALME-3M melanoma it was -73.6% (active); in the assay with MDA-MB-231 breast, -13.1% (active). Besides, the growth was -93.9% (active) with RXF 393 renal; -64.4% (active) in the assay on SF-268 CNS; -56.3% (active) with SF-295 CNS; -70.7% (active) with SF-539 CNS; -97.9% (active) with UACC-257 melanoma; -61.9% (active) in the assay on M14 melanoma.
`CN1CCN(Cc2ccc(NC(=O)c3cncc(C#Cc4c(N)ncc5ccc(F)cc45)c3)cc2C(F)(F)F)CC1`: the growth was 30.6% in the assay with NCI-H23 lung; 8.85% (active) with NCI-H226 lung; 27.7% with NCI-H322M lung; 22.1% with HOP-62 NSCLC; -22.7% (active) in the assay with HOP-92 NSCLC; 49.7% in the assay with NCI-H522 lung. Further, the growth in the assay with A549/ATCC NSCLC was 26.5%; in the assay on 786-0 renal it was -71.9% (active); in the assay on DU-145 prostate it was 46.2%; in the assay on K-562 leukemia, -33.4% (active); in the assay with MALME-3M melanoma it was -80.7% (active); in the assay with MDA-MB-231 breast it was -38.4% (active). For the same molecule, the growth in the assay with RXF 393 renal is -73.8% (active); with SF-268 CNS, 35.7%; in the assay on SF-295 CNS it was 52.2%; with SF-539 CNS, -68.2% (active); in the assay with UACC-257 melanoma, -55.9% (active); in the assay with M14 melanoma it was -73.7% (active).
On to `C/C=C(/C)C(=O)OC1C=C(CO)C(=O)C(OC(=O)/C(C)=C\C)C1C(C)C` (configuration not stated), for which the growth in the assay on NCI-H23 lung was -66.3% (active); in the assay on NCI-H226 lung, -0.591% (active); with NCI-H322M lung, -90.3% (active); in the assay with HOP-62 NSCLC, -31.4% (active); in the assay with HOP-92 NSCLC it was -72.8% (active); in the assay on NCI-H522 lung, -52.8% (active). Also, the growth in the assay on A549/ATCC NSCLC is -9.36% (active); in the assay with 786-0 renal it was -88.6% (active); with DU-145 prostate it was -90.9% (active); in the assay on K-562 leukemia, -18.3% (active); in the assay with MALME-3M melanoma, -91.2% (active); in the assay on MDA-MB-231 breast, -61.2% (active). Besides, the growth was -79.2% (active) in the assay on RXF 393 renal; -57.3% (active) in the assay with SF-268 CNS; -54.3% (active) with SF-295 CNS; -92.1% (active) in the assay on SF-539 CNS; -48.8% (active) in the assay with UACC-257 melanoma; -84.7% (active) in the assay with M14 melanoma.
For the molecule `COc1ccc2c(N)ncc(C#Cc3cc(C(=O)Nc4ccc(CN5CCN(C)CC5)c(C(F)(F)F)c4)cnc3C)c2c1`, the growth with NCI-H23 lung was -30.3% (active); with NCI-H226 lung, 55%; in the assay with NCI-H322M lung, 31.6%; in the assay with HOP-62 NSCLC, 45.3%; with HOP-92 NSCLC it was 1.06% (active); in the assay on NCI-H522 lung it was -38.3% (active). Moreover, the growth is -68.6% (active) in the assay on A549/ATCC NSCLC; -55.6% (active) in the assay with 786-0 renal; -89.2% (active) in the assay on DU-145 prostate; -63.4% (active) in the assay with K-562 leukemia; -81.9% (active) in the assay on MALME-3M melanoma; -85% (active) in the assay on MDA-MB-231 breast. In addition, the growth is -73.4% (active) in the assay on RXF 393 renal; 6.51% (active) in the assay with SF-268 CNS; 63% with SF-295 CNS; -93.4% (active) in the assay on SF-539 CNS; 27.4% with UACC-257 melanoma; -78.1% (active) in the assay on M14 melanoma.
In the case of `Cc1ncc(C(=O)Nc2ccc(CN3CCN(C)CC3)c(C(F)(F)F)c2)cc1C#Cc1c(N)ncc2ccc(F)cc12`, the growth in the assay on NCI-H23 lung was -79.4% (active); with NCI-H226 lung, 19.5%; with NCI-H322M lung it was -89.7% (active); in the assay on HOP-62 NSCLC, 15.9%; in the assay with HOP-92 NSCLC it was -29.9% (active); with NCI-H522 lung, 37.3%. The growth in the assay on A549/ATCC NSCLC is -69.9% (active); in the assay on 786-0 renal, -70.5% (active); in the assay on DU-145 prostate it was -88.6% (active); in the assay on K-562 leukemia, -57.1% (active); in the assay on MALME-3M melanoma, -79.6% (active); with MDA-MB-231 breast, -88.9% (active). For the same molecule, the growth in the assay with RXF 393 renal was -88.1% (active); in the assay on SF-268 CNS it was 20%; in the assay with SF-295 CNS, 42%; in the assay with SF-539 CNS, -93.6% (active); in the assay on UACC-257 melanoma it was -18.6% (active); with M14 melanoma, -74.9% (active).
